Compounds with a hit are over-represented: about 6.2% of the library has one in this group of screens.
Luc counter: counter-screen: inhibitors of Kinase-Glo firefly luciferase | actives 0.28% (n = 200,000) | Potency, µM (series often up to 38.3 µM), most hits filed as inhibitors | Kinase-Glo luciferase, ATP luminescence, 8 min; note: nearly all actives have a fitted effect of over 60% in size
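Compounds were added to a substrate mix at pH 7.2 (50 mM imidazole, 10 uM ATP, within the enzyme's linear range), followed by Kinase-Glo detection reagent; luminescence was measured after 8 minutes at ambient temperature.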
VP16 counter: Gal4-VP16 reporter inhibition counter-screen | AID 2546 | Drosophila S2 Gal4-VP16 UAS-luciferase, luminescence, 20 h | actives 3.5% (n = 310,000) | Potency, µM (series often up to 53.6 µM), most hits filed as inhibitors;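 note: Gal4-VP16 expression switched on by copper sulfate through the metallothionein promoter; nearly all actives have a fitted effect of over 50% in size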
RORgamma inh: blocks mouse ROR gamma transcriptional activity; actives 5.4% (n = 310,000); Potency, µM (top dose mostly 53.6 µM), actives largely listed as inhibitors; Drosophila S2 Gal4-RORgamma UAS-luciferase reporter, 20 h; note: nearly all actives have a fitted effect of over 60% in size
Target sequence (P51450 whole entry, looked up, the tested form may be a part): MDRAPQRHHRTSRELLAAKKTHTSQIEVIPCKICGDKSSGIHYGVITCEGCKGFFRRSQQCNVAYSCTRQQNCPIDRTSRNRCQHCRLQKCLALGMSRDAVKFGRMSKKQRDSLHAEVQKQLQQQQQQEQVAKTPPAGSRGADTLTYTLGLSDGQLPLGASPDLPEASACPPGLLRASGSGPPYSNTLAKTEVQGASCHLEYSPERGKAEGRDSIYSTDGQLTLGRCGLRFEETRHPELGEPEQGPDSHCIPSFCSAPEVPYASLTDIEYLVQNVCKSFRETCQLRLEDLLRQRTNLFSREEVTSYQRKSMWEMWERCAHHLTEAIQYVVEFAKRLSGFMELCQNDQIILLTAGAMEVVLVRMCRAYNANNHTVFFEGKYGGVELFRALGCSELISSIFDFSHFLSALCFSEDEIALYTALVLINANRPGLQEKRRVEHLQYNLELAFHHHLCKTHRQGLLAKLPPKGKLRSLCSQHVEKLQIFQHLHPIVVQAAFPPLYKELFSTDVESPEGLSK
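Drosophila Schneider cells stably carrying a metallothionein-driven Gal4 DBD–ROR gamma fusion and a UAS-Photinus luciferase reporter were exposed to compound for 1 hr, then induced with copper sulfate (700 uM final) for 20 hr at ambient temperature before luminescence reading.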
Of the large screens only hits and unclear results are named; the others gave an inactive call; ! = repeats disagree. Calls come from the whole dose curve; as a rule, active = well fitted curve in the direction sought with a large enough effect; inconclusive = small, poorly fitted or top-dose-only effect, or another doubt; inactive = no such curve, though single readings can be large; an effect the other way counts as inactive or inconclusive.

CCOCCCNCC(=O)Nc1ccc(S(=O)(=O)NC(C)CC)cc1 (stereo unspecified)	none
Cc1cccc(NC(=O)NNC(=O)c2cc3ccccc3cc2O)c1C	none (no result: Luc counter)
CCOC(=O)C1CCCN(C(=O)Cn2sc3nc(C)cc(C)c3c2=O)C1 (stereo unspecified)	Luc counter inconclusive, VP16 counter 1.8µM, RORgamma inh inconclusive
Cc1noc(C)c1C(=O)N1CCC2(CC1)CN(C(=O)Nc1cccc(F)c1)C2	none
O=C(CCN1C(=O)/C(=C/c2ccccc2)SC1=S)NC1CCS(=O)(=O)C1 (stereo unspecified)	VP16 counter inconclusive (no result: Luc counter)
CC(C)(C)c1cc(Br)ccc1OCC(=O)Nc1ncn[nH]1	VP16 counter 18µM, RORgamma inh 3.5µM
Nc1ncnc2c1ncn2[C@@H]1O[C@H](COP(=O)(O)O)[C@@H](O)[C@@H]1O	Luc counter 3.98µM
Cc1cccc(N2CCN(C(=O)NCc3ccc(F)cc3)CC2)c1C	none (no result: Luc counter)
COc1ccc(C(=O)Oc2ccc(/C=N/NC(=O)c3ccccc3OC)cc2[N+](=O)[O-])cc1	RORgamma inh inconclusive
Cc1cccc(C)c1NC(=S)N(CCN1CCCCCC1)Cc1ccco1	RORgamma inh 13µM
CC12CC3CC(C)(C1)CC(C(=O)NC1=NCCS1)(C3)C2	VP16 counter 7.94µM, RORgamma inh 2.82µM
CC1(C)CCc2cc(-c3ccnc(=S)[nH]3)ccc2O1	VP16 counter 3.2µM, RORgamma inh 1.8µM (no result: Luc counter)
CC(NCc1ccc(OCc2ccc(Cl)cc2)cc1)C(O)c1ccccc1 (stereo unspecified)	VP16 counter inconclusive, RORgamma inh 35.5µM
O=C(Nc1ccon1)c1csc2c1CCCC2	none
O=C(CS(=O)(=O)c1ccccc1)Nc1ccc(Br)cn1	none
CC1=NN(c2ccccc2)C(=O)C1N=Nc1ccc(S(N)(=O)=O)cc1 (stereo unspecified)	none (no result: Luc counter)
COc1cccc(NC(=S)Nc2cccc3ccccc23)c1	VP16 counter 6.3µM, RORgamma inh 0.11µM (no result: Luc counter)
NS(=O)(=O)c1ccc(CCNC(=O)C(=O)NCC2OCCN2S(=O)(=O)c2ccc(F)cc2)cc1 (stereo unspecified)	none (no result: Luc counter)
Cc1ccc(NC(=O)N2CCc3ccccc3C2)c(C)c1	none (no result: Luc counter)
Cn1cnnc1SC/C(O)=C(\C#N)c1nc2ccccc2[nH]1	none
CCN(Cc1nc2ccccc2c(=O)[nH]1)Cc1nc2cc(OC)c(OC)cc2c(=O)[nH]1	VP16 counter 2.24µM, RORgamma inh 1.26µM
S=c1[nH]cc(-c2ccccc2)n1-c1cccc(Cl)c1	VP16 counter 4.5µM, RORgamma inh 2.5µM
O=C(NC(=S)Nc1ccc2[nH]c(=O)[nH]c2c1)c1cncc(Br)c1	none
Cc1ccc(S(=O)(=O)N[C@H]2COC(=O)C/C=C\[C@H](C)[C@@H](NS(=O)(=O)c3ccc(C)cc3)COC(=O)C/C=C\[C@@H]2C)cc1	none (no result: Luc counter)
NCCCCC(N)C(=O)NC(Cc1ccc(O)cc1)C(=O)NC(CCCCN)C(=O)O (stereo unspecified)	none
CCN(CC)c1ccc(/C=C/c2cc(-c3ccccc3)c3ccccc3n2)cc1	none (no result: Luc counter)
COc1ccc(Nc2nc3ccccc3c(=O)s2)c(OC)c1	VP16 counter inconclusive, RORgamma inh inconclusive
COc1ccc(CNS(=O)(=O)c2cccc(S(=O)(=O)N3CCOCC3)c2)cc1	none
COc1ccc(C2C3C=CCC(c4cccc(-c5ccc(N(C)C)cc5)c4)C3C(=O)N2Cc2ccccc2)cc1Cl (stereo unspecified)	none (no result: Luc counter)
CN(C)CCCO[C@H]1[C@@H]2OC(C)(C)O[C@@H]2O[C@@H]1[C@H](O)CO	none
COc1ccc(CNC(=S)NCc2ccc(OC(C)C)cc2)cc1	RORgamma inh inconclusive
O=C(Nc1ccc(Cl)cn1)C1COc2ccccc2O1 (stereo unspecified)	VP16 counter inconclusive, RORgamma inh 4µM
Clc1ccccc1-c1nc2ccccc2[nH]1	none (no result: Luc counter)
O=C(c1ccccc1)c1ccc(OCC(=O)N2CCOCC2)cc1	none
CC(=O)OC1CC2C(C)(C)C(=O)C3OC3[C@]2(C)C2CC[C@@]3(C)C(c4ccoc4)OC(=O)C4OC43[C@]12C (stereo partly specified)	VP16 counter inconclusive
S=C(NCCCc1ccccc1)Nc1ccccc1Cl	RORgamma inh inconclusive
O=C(N/N=C/c1ccc[nH]1)c1cccc([N+](=O)[O-])c1	VP16 counter 10µM, RORgamma inh 7.94µM
COc1cc(NC(=O)c2ccccc2)ccc1NC(=O)c1cc2ccccc2o1	none (no result: Luc counter)
COc1ccc(NC(=S)N(Cc2ccccn2)Cc2ccccc2Cl)cc1	RORgamma inh 5.62µM
COc1ccccc1CNc1nc(-c2ccccc2CN(C)C)nc2ccccc12	RORgamma inh inconclusive
CCCCC(=O)Nc1nnc(-c2ccco2)o1	none
COc1cc2c(cc1OC)C(c1ccccc1Cl)N(C)CC2 (stereo unspecified)	none (no result: Luc counter)
O=C(O)CSCC(=O)Nc1cc(C(F)(F)F)ccc1Cl	none
CCS(=O)(=O)N1Cc2ccccc2CC1C(=O)Nc1ncc(C)s1 (stereo unspecified)	none
Cc1ccc(/C=C(\C#N)c2nc3ccccc3[nH]2)s1	VP16 counter 10µM, RORgamma inh inconclusive
CC(C)c1ccc(C2NC(=O)NC3=C2CCc2ccccc23)cc1 (stereo unspecified)	none
S=c1[nH]nc(-c2ccccc2)n1/N=C/c1cccc(Br)c1	VP16 counter 7.08µM, RORgamma inh 7.08µM (no result: Luc counter)
Cn1c(N)c(C(=O)COC(=O)/C=C/c2ccc(S(=O)(=O)N3CCOCC3)cc2)c(=O)n(C)c1=O	none (no result: Luc counter)
Cc1ccc(COc2ccc(/C=N/NC(=O)c3nnn(-c4nonc4N)c3COc3ccc(F)cc3)cc2)cc1	RORgamma inh inconclusive (no result: Luc counter)
C=CCNC(=O)/C(C#N)=C/c1ccccc1[N+](=O)[O-]	VP16 counter inconclusive
CCC(C)(C)C	none (no result: Luc counter)
CC(C)(C)c1ccc(C(=O)/C=C2\NC(=O)CS2)cc1	VP16 counter 10µM, RORgamma inh 3.2µM
O=C(O)/C=C/C(=O)Nc1ccc(NC(=O)c2ccccc2)c(Cl)c1	none
Nc1cc2sc(-c3ccc(C(=O)O)cc3)nc2cc1Cl	Luc counter inconclusive, VP16 counter 11µM, RORgamma inh 10µM
S=C(NCCc1ccccn1)Nc1ccccc1Cl	VP16 counter 12.6µM, RORgamma inh 6.31µM
Cc1ccc(C2C3=C(CCCC3=O)N=C3c4ccccc4C(=O)C32)cc1 (stereo unspecified)	none
Cc1cc(NCc2ccccn2)ccc1Br	none
COc1ccc(/C(C)=N/NC(=O)CNC(=O)c2ccco2)cc1	none (no result: Luc counter)
Cc1occc1C(=O)N/N=C/C=C/c1ccc(N(C)C)cc1	VP16 counter 3.16µM, RORgamma inh 2.82µM (no result: Luc counter)
O=C(c1ccccc1[N+](=O)[O-])N1N=C(c2ccccc2)CC1(O)C(F)(F)F (stereo unspecified)	RORgamma inh inconclusive (no result: Luc counter)
CCCCc1ccc(NC(=S)NCCc2ccc(F)cc2)cc1	VP16 counter 5.62µM, RORgamma inh 2.24µM
Cc1ccc(C)c(NNC(=O)C(=O)NNc2cc(C)ccc2C)c1	none (no result: Luc counter)
Cc1ccc(/C=C2\SC(=S)N(CCCC(=O)Nc3ccc(O)cc3)C2=O)cc1	RORgamma inh 0.0501µM (no result: Luc counter, VP16 counter)
O=c1c2ccccc2nc(-c2ccccc2Cl)n1O	VP16 counter inconclusive, RORgamma inh 10µM
